# Experimental data published in the supplement of paper PMC8728848.
# Many of the other results were omitted from the sample, so the strongest signals are more common in it than they were.
# Legend:
# Test in all cases: glycan array binding signal (z-score within array); higher = stronger binding
# Settings in all cases: glycan notation: IUPAC condensed, linker removed
# [1] = molecular target: GlcNAc(a1-4)Gal(b1-4)GlcNAc(b1-3)Gal(b1-4)[Fuc(a1-3)]GlcNAc(b1-3)Gal(b1-4)[Fuc(a1-3)]GlcNAc
# Outline: (§1)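 Arrays were curated from the Consortium for Functional Glycomics database, 3228 in total, and kept only where the protein sequence was available. Binding is expressed as a within-array Z-score. This score was averaged across arrays of the same protein sequence at different concentrations or buffers and across linkers, and negative values can be read as non-binding.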
# [2] = molecular target: GlcNAc(b1-2)[GlcNAc(b1-4)]Man(a1-3)[GlcNAc(b1-2)Man(a1-6)]Man(b1-4)GlcNAc(b1-4)GlcNAc
# Outline: as §1
# [3] = molecular target: GlcNAc(b1-2)[GlcNAc(b1-4)]Man(a1-3)[GlcNAc(b1-4)][GlcNAc(b1-2)Man(a1-6)]Man(b1-4)GlcNAc(b1-4)GlcNAc
# Outline: as §1
# [4] = molecular target: GlcNAc(b1-3)Gal(b1-4)GlcNAc(b1-3)Gal(b1-4)GlcNAc(b1-2)Man(a1-3)[GlcNAc(b1-3)Gal(b1-4)GlcNAc(b1-3)Gal(b1-4)GlcNAc(b1-2)Man(a1-6)]Man(b1-4)GlcNAc(b1-4)GlcNAc
# Outline: as §1
# [5] = molecular target: GlcNAc(b1-3)Gal(b1-4)GlcNAc(b1-3)Gal(b1-4)GlcNAc(b1-3)Gal(b1-4)GlcNAc(b1-2)Man(a1-3)[GlcNAc(b1-3)Gal(b1-4)GlcNAc(b1-3)Gal(b1-4)GlcNAc(b1-3)Gal(b1-4)GlcNAc(b1-2)Man(a1-6)]Man(b1-4)GlcNAc(b1-4)GlcNAc
# Outline: as §1
# [6] = molecular target: GlcNAc(b1-3)[GlcNAc(b1-4)][GlcNAc(b1-6)]GlcNAc
# Outline: as §1
# Kdn(a2-6)Gal(b1-4)GlcNAc = molecular target: Kdn(a2-6)Gal(b1-4)GlcNAc
# Outline: as §1
# [7] = molecular target: Man(a1-2)Man(a1-3)[Man(a1-2)Man(a1-6)]Man
# Outline: as §1
# [8] = molecular target: Man(a1-2)Man(a1-3)[Man(a1-2)Man(a1-6)]Man(a1-6)[Man(a1-2)Man(a1-2)Man(a1-3)]Man
# Outline: as §1
# Man(a1-3)[Man(a1-6)]Man = molecular target: Man(a1-3)[Man(a1-6)]Man
# Outline: as §1
# [9] = molecular target: Neu5Ac(a2-3)Gal(b1-3)GlcNAc(b1-2)[Neu5Ac(a2-3)Gal(b1-3)GlcNAc(b1-4)]Man(a1-6)[Neu5Ac(a2-3)Gal(b1-3)GlcNAc(b1-2)Man(a1-3)]Man(b1-4)GlcNAc(b1-4)GlcNAc
# Outline: as §1
# [10] = molecular target: Neu5Ac(a2-3)Gal(b1-3)GlcNAc(b1-3)Gal(b1-3)GlcNAc
# Outline: as §1
# [11] = molecular target: Neu5Ac(a2-3)Gal(b1-4)GlcNAc(b1-2)Man(a1-3)[GlcNAc(b1-4)][Neu5Ac(a2-3)Gal(b1-4)GlcNAc(b1-2)Man(a1-6)]Man(b1-4)GlcNAc(b1-4)GlcNAc
# Outline: as §1
# [12] = molecular target: Neu5Ac(a2-3)Gal(b1-4)GlcNAc(b1-2)Man(a1-3)[Neu5Ac(a2-6)Gal(b1-4)GlcNAc(b1-2)Man(a1-6)]Man(b1-4)GlcNAc(b1-4)GlcNAc
# Outline: as §1
# [13] = molecular target: Neu5Ac(a2-3)Gal(b1-4)GlcNAc(b1-3)Gal(b1-4)GlcNAc(b1-3)[Neu5Ac(a2-3)Gal(b1-4)GlcNAc(b1-3)Gal(b1-4)GlcNAc(b1-6)]GalNAc
# Outline: as §1
# [14] = molecular target: Neu5Ac(a2-3)Gal(b1-4)[Fuc(a1-3)]GlcNAc(b1-3)GalNAc
# Outline: as §1
# [15] = molecular target: Neu5Ac(a2-3)Gal6S(b1-4)[Fuc(a1-3)]GlcNAc
# Outline: as §1
# [16] = molecular target: Neu5Ac(a2-6)Gal(b1-4)GlcNAc
# Outline: as §1
# [17] = molecular target: Neu5Ac(a2-6)Gal(b1-4)GlcNAc(b1-2)Man(a1-3)[Gal(b1-4)GlcNAc(b1-2)Man(a1-6)]Man(b1-4)GlcNAc(b1-4)GlcNAc
# Outline: as §1
# [18] = molecular target: Neu5Ac(a2-6)Gal(b1-4)GlcNAc(b1-2)Man(a1-3)[GlcNAc(b1-2)Man(a1-6)]Man(b1-4)GlcNAc(b1-4)GlcNAc
# Outline: as §1
# [19] = molecular target: Neu5Ac(a2-6)Gal(b1-4)GlcNAc(b1-2)Man(a1-3)[Neu5Ac(a2-3)Gal(b1-4)GlcNAc(b1-2)Man(a1-6)]Man(b1-4)GlcNAc(b1-4)GlcNAc
# Outline: as §1
# [20] = molecular target: Neu5Ac(a2-6)Gal(b1-4)GlcNAc(b1-6)GalNAc
# Outline: as §1
# [21] = molecular target: Neu5Ac(a2-8)Neu5Ac(a2-3)Gal(b1-3)GalNAc(b1-4)[Neu5Ac(a2-8)Neu5Ac(a2-3)]Gal(b1-4)Glc
# Outline: as §1
# [22] = molecular target: Neu5Ac(a2-8)Neu5Ac(a2-8)Neu5Ac(a2-3)[Gal(b1-3)GalNAc(b1-4)]Gal(b1-4)Glc
# Outline: as §1
# [23] = molecular target: Neu5Ac(b2-6)Gal(b1-4)GlcNAc
# Outline: as §1
# [24] = molecular target: Neu5Gc(a2-3)Gal(b1-3)[Fuc(a1-4)]GlcNAc
# Outline: as §1
binder,measurement,setting,value
Clec39 (Caenorhabditis elegans) (protein) MTSFYDNSSSSSKPVPLKTSRAQKIQILIFDNWKLILYGAISTLILVLAIMFSTLFFALPAANCDENSEPTKYYTTNAEITTTITTTNQKTTSTASSHLTTISSSATQIYSESSSSSTSQSTFTQSPPEISTTTIAPSDFSCQHGFTLVNNKCWKLVTSNQARPDADKICNGYGGATLFSIKSEQDNRAMIHFVKGQDIDFLWSGLLCSAGEPISCIWDIENGSTANYSNFADGFPNIVYGNCVYFITSGDEAGQWGNEQCGQVMNFVCELPATFQGKDGCKNNYEKSCYLRFDLNLTVPQAQNFCLEKCANLVSIHSANEVRFIMTIYDFIGEILIGALAPAQDFIYWLDGTPANYNNLKFFYNSTCVHMTVAPGMQNVGKWFTRFCTETGKFLCKRSIKNSCT,glycan array binding signal (z-score),[1],3.59
same,glycan array binding signal (z-score),[2],0.095
same,glycan array binding signal (z-score),[3],0.673
same,glycan array binding signal (z-score),[4],0.778
same,glycan array binding signal (z-score),[5],-0.221
same,glycan array binding signal (z-score),[6],0.102
same,glycan array binding signal (z-score),Kdn(a2-6)Gal(b1-4)GlcNAc,0.204
same,glycan array binding signal (z-score),[7],-0.005
same,glycan array binding signal (z-score),[8],0.088
same,glycan array binding signal (z-score),Man(a1-3)[Man(a1-6)]Man,0.047
same,glycan array binding signal (z-score),[9],0.47
same,glycan array binding signal (z-score),[10],-0.142
same,glycan array binding signal (z-score),[11],1.43
same,glycan array binding signal (z-score),[12],2.22
same,glycan array binding signal (z-score),[13],-0.101
same,glycan array binding signal (z-score),[14],4.34
same,glycan array binding signal (z-score),[15],-1.24
same,glycan array binding signal (z-score),[16],-1.22
same,glycan array binding signal (z-score),[17],0.815
same,glycan array binding signal (z-score),[18],0.613
same,glycan array binding signal (z-score),[19],-0.493
same,glycan array binding signal (z-score),[20],-0.055
same,glycan array binding signal (z-score),[21],1.4
same,glycan array binding signal (z-score),[22],0.076
same,glycan array binding signal (z-score),[23],-0.632
same,glycan array binding signal (z-score),[24],1.01
